Measurements: PubChem BioAssay AID1030 (National Center for Advancing Translational Sciences (NCATS), 2008)
Hit rate of the full screen: of about 220,000 compounds, about 16,000 (7.3%) were called active. About 25% were inconclusive and are not listed. Calls follow the shape of the dose curve; as a rule, active = well fitted inhibition curve with a large enough effect (not every such curve was filed as active); inconclusive = small, poorly fitted or top-dose-only effect, or another doubt; inactive = no such curve, though single readings can be large or run the other way. The entries come from a sample that favours actives as a whole.

Target: Aldehyde dehydrogenase 1A1 (Homo sapiens) (UniProt P00352)
Sequence (P00352 whole entry, looked up): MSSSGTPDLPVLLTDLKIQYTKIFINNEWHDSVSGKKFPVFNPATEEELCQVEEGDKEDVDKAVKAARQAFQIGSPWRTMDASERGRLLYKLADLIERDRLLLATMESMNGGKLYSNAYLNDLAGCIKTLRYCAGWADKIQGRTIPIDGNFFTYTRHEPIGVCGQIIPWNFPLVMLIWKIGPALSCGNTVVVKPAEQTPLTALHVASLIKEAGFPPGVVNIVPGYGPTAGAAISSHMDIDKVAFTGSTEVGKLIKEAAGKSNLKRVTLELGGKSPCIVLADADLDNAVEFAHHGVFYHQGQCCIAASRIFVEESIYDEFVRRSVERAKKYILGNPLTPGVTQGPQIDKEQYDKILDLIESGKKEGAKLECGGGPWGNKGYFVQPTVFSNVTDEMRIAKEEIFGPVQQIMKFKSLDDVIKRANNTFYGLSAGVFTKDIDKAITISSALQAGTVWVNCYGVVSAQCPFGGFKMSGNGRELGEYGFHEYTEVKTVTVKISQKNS
Assay: qHTS Assay for Inhibitors of Aldehyde Dehydrogenase 1 (ALDH1A1);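 as to activity, negative = inhibition: plate controls were no enzyme wells and a reference inhibitor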
Conditions: Purified ALDH1A1, NADH fluorescence, propionaldehyde substrate; series mostly up to 75.3 µM
Potency is read from the fitted curve at half-maximal effect.

Potency, active:
CCN(CC)S(=O)(=O)c1cccc(-c2n[nH]c(=S)n2/N=C/c2ccc(C(=O)OC)cc2)c1 22.4 µM, O=CN1CCN(C2CC(=O)N(c3ccc4c(c3)OCO4)C2=O)CC1 (stereo unspecified) 12.6 µM, CC(C)C(=O)Nc1nnc(Sc2ccc(N(C)C)cc2)s1 25.1 µM, O=C1C(=O)N(c2ccccc2)c2ccccc21 6.31 µM, COc1ccc(N2CC(C)Cn3c2nc2c3c(=O)n(Cc3ccccc3F)c(=O)n2C)c(OC)c1 (stereo unspecified) 17.8 µM, CCOC(=O)c1ccc(N2C(=O)CC(N(C)Cc3ccccc3)C2=O)cc1 (stereo unspecified) 11.2 µM, O=C(Oc1ccccc1)Oc1ccc2c(c1)oc(=O)c1ccccc12 17.8 µM, Cc1cccc(NC(=O)c2sc3nc4c(c(-c5ccco5)c3c2N)CCC4)c1 12.6 µM, CN(C)S(=O)(=O)c1cc(NC(=O)CN2C(=O)NC3(CCCc4ccccc43)C2=O)ccc1Cl (stereo unspecified) 12.6 µM, CCNC(=O)CN(c1ccc(C)cc1)S(=O)(=O)c1ccc(SC)cc1 11.2 µM, CCc1nnc(NS(=O)(=O)c2ccc(NC(=S)NC(=O)c3cccs3)cc2)s1 25.1 µM, CSc1c(SCc2ccccc2)cnn(Cc2ccccc2)c1=O 11.2 µM, CCN(CC)CCN1C(=O)C(=O)/C(=C(/O)c2ccc(OC)c(OC)c2)C1c1ccccn1 (stereo unspecified) 28.2 µM, COc1ccc(NC(=O)/C(Cl)=C(/Cl)S(=O)Cc2ccc(C)cc2)cn1 (stereo unspecified) 5.01 µM

Potency, inactive:
COc1ccc(C(=O)NC(=S)Nc2ccc(Cl)cn2)cc1OC, COc1cc(C(=O)NCc2ccc3c(c2)cc(C)n3C)cc(OC)c1OC, Cn1cnnc1SCC(=O)Nc1ccc(N2CCOCC2)cc1, O=C(c1ccc2ccccc2n1)N1CCN(c2ccccc2Cl)CC1, O=C(CN1CCN(c2ccc(Cl)cc2)CC1)N1CCCC1, CCCn1c(SCC(N)=O)nnc1C(C)C, O=C(Nn1cnc2ccccc2c1=O)c1ccccc1, O=C(/C=C/c1cccs1)NCc1cccnc1, COc1cc(S(=O)(=O)N2CCOCC2)ccc1NC(=O)COc1ccc(N(C)S(=O)(=O)c2ccc(C)cc2)cc1, O=C(c1ccc(C(F)(F)F)cc1)C1CCCN(C(=O)c2csnn2)C1 (stereo unspecified), CCN(C(=O)Cc1nc(N)n[nH]1)C1(C(=O)Nc2ccccc2)CCCCC1, COc1ccc(/C(O)=C2/C(=O)C(=O)N(CC3CCCO3)C2c2ccc(OC)c(OC)c2)cc1 (stereo unspecified), CCOc1ccc(C2c3[nH]c4ccccc4c3CCN2Cc2cn(CC)nc2C)cc1 (stereo unspecified), Cc1cc(C)nc(N2CCC(C(=O)Nc3ccc4c(c3)OCCO4)CC2)n1, Cc1ccc(SCC(=O)Nc2ccc3c(c2)OCCO3)cc1, CCOC(=O)c1cc(-c2ccc(F)cc2)n(CC(=O)NCc2ccccn2)c1C, Cc1nn(Cc2ccc(Cl)cc2)c(Cl)c1/C=N/NC(=O)c1cccnc1, CC(=O)c1c(C)[nH]c(C(=O)Nc2cc(S(=O)(=O)N(C)C)ccc2C)c1C, CCCn1c(SCC(=O)Nc2ccc(C)c(S(=O)(=O)N3CCOCC3)c2)n[nH]c1=O, COc1cccc(NC(=O)CC2C(=O)NCCN2C(=S)Nc2ccc(F)cc2)c1 (stereo unspecified), COc1ccccc1CC(=O)Nc1ccc(F)cc1F, CN(Cc1cccc2ncccc12)C(=O)CC1C(=O)NCCN1Cc1ccc(F)cc1 (stereo unspecified), COc1ccc(CCNC(=O)CSc2nc3[nH]ncc3c(=O)n2-c2cccc(C(F)(F)F)c2)cc1OC, O=C(CCC(=O)OCc1ccc(Cl)cc1)Nc1ccccc1, CCCN(Cc1cc2cccc(C)c2[nH]c1=O)S(C)(=O)=O, COc1ccc(/C=N/n2c(C)cc(C)cc2=O)cc1, O=C(Nc1ccc(NC(=O)c2ccco2)c(Cl)c1)c1cccc([N+](=O)[O-])c1, O=C(OCc1cc(Cl)ccc1OC(F)F)c1cccnc1, O=C(COC(=O)c1ccco1)NCc1ccc(Cl)cc1, COCc1c(C(=O)OCc2c(C)noc2C)oc2ccccc12, Cc1ccn(CC(=O)N2N=C(C(F)F)CC2(O)C(F)F)n1 (stereo unspecified), COc1ccc(NC(=O)N2CCCC(c3nc(-c4ccc(F)cc4)no3)C2)cc1 (stereo unspecified), CC(C)OCCCNc1nc2c(c(=O)n(Cc3ccccc3F)c(=O)n2C)n1C, CCCCNC(=O)c1ccc(-n2c(=S)[nH]c3ccccc3c2=O)cc1, O=C(Nc1n[nH]c(C(F)(F)F)n1)c1cccs1, Cc1nc(Nc2ccc(S(=O)(=O)N3CCCC3)cc2)c2nnn(Cc3ccccc3)c2n1, CN=C1C=C/C(=N/N=c2\ccn(O)cc2C)C=C1C, COc1cc(NC(=O)c2cccs2)ccc1NC(=O)c1ccccc1Cl, CC(=O)c1ccc(NC(=S)N(Cc2ccccc2)C(C)C2CC2)cc1 (stereo unspecified), Cn1nc(-c2ccccc2)c(CO)c1Sc1ccccc1, O=C(CSc1nc(-c2ccccc2)cs1)Nc1cccc([N+](=O)[O-])c1, Cc1cc(/C=C(/C#N)C(=O)Nc2ccc(Cl)cc2)c(C)n1-c1cccnc1, C=CCOC(=O)NC(c1ccc(F)c(F)c1)C(C(=O)COC)C(=O)OC (stereo unspecified), C#CCOCCOCCOCCNc1nc(N2CCN(C(=O)[C@H](Cc3ccc(O)cc3)n3cc(C(N)CC(C)C)nn3)CC2)nc(N2CCN(C(=O)[C@H](CCC(=O)O)n3cc(C(N)[C@H](C)CC)nn3)CC2)n1 (stereo partly specified), CC(=O)N1c2ccccc2N(Cc2ccc([N+](=O)[O-])cc2)C(=O)C1(C)C, CCCCn1c(=O)c(C(C)=O)c(O)c2ccccc21, O=S(=O)(NCCNS(=O)(=O)c1ccccc1)c1ccccc1, COc1ccc(-n2nnnc2SCC(=O)NCc2cccs2)cc1, COc1ccc(C(=O)NNC(=O)c2cc(C)[nH]n2)cc1, O=C(CN1C(=O)/C(=C\c2ccc(C(F)(F)F)cc2)Sc2ccccc21)NCc1ccco1, Cc1ccc(-c2nc(C)sc2CC(=O)OCC(=O)Nc2c(F)cccc2F)cc1, CCOC(=O)N1CCN(C(=O)c2ccccc2N(Cc2ccccc2)S(=O)(=O)c2ccc(OC)cc2)CC1, CC(C)n1c(CN2CCN(Cc3ccccc3)CC2)nc2ccccc21, Cc1ccnc(NS(=O)(=O)c2ccc(NC(=O)c3ccc(S(=O)(=O)N4CCOCC4)cc3)cc2)n1, Cc1cc(C)n2nc(C(=O)N3CCN(Cc4ccc5c(c4)OCO5)CC3)nc2n1, C=CCOC(=O)c1ccccc1C(=O)OCC=C

activity, negative = inhibition, inactive:
CCN1C(=O)N[C@@H](c2ccccc2)[C@H](C(C)=O)[C@H]1C 7.43% [at 13.5 µM]
